Rows were chosen to be rich in hits. Some 6% of all compounds tested hit in one or more screens of this group.
D1 agonist: Allosteric Agonists of the Human D1 Dopamine Receptor: qHTS. HEK293 T-REx D1 cells, calcium flux, agonist mode. activation, % at 2 µM. actives 1% (n = 360,000); in the data active means activation above about 30%; further: 0% is about no effect
Target sequence (P21728 whole entry, looked up): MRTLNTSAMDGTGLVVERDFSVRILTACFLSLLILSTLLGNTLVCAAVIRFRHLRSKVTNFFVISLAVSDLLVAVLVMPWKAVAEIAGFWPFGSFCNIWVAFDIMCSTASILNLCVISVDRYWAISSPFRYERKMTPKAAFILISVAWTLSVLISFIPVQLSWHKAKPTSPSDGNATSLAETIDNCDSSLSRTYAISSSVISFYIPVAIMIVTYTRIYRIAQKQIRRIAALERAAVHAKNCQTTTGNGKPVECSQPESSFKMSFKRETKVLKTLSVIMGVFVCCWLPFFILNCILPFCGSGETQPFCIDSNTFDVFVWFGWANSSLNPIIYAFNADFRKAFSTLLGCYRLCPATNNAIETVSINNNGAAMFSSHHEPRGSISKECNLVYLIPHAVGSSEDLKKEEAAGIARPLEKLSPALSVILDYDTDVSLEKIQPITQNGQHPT
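Agonism was scored from calcium flux recorded over 180 s (1 read/s) after pintool compound addition, following a 10-cycle baseline. Cells were inducible force-coupled HEK293 TREx D1, plated overnight at 30 C and loaded with no-wash calcium dye.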
D1 antagonist: Antagonist of Human D 1 Dopamine Receptor: qHTS; HEK293 TREx D1 cells, calcium flux, dopamine EC80; hits give low values; D(1A) dopamine receptor (Homo sapiens), P21728; actives 3.2% (n = 360,000); activity change, negative = inhibition, % at 10 µM; in the data active means activity change below about -30%; further: on the % scale 0 is the no-effect control and ±100 the full control effect
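Inducible Hek293 Trex D1 cells (tetracycline, overnight, 30 C). Calcium dye 30–90 min RT. Antagonist mode: EC80 dopamine added after 180 s compound read.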
D3 antag: qHTS of D3 Dopamine Receptor Antagonist: qHTS | AID 652054, 2013 | max response, negative = inhibition, % | D(3) dopamine receptor (Homo sapiens), P35462 | D3R cells, DiscoveRx beta-arrestin luminescence, antagonist mode; hits give low values | actives 2.5% (n = 360,000); in the data active means max response below about -50%; further: on the % scale 0 is the no-effect control and ±100 the full control effect
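Cells plated overnight at 1500 cells/well, then exposed to library compounds with dopamine controls for 90 minutes at 37 degrees C. DiscoveRx reagent added for 30–60 minutes at room temperature; luminescence read, quantitative HTS format.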
D1 potentiator: Potentiators of Human D1 Dopamine Receptor: qHTS; HEK293 TREx D1 cells, calcium flux, dopamine EC20 potentiation; D(1A) dopamine receptor (Homo sapiens), P21728; actives 0.036% (n = 360,000); potentiation, % at 10 µM; in the data active means potentiation above about 30%; further: 0% is about no effect
DRD3 agonist: qHTS of D3 Dopamine Receptor Agonist: qHTS; D(3) dopamine receptor (Homo sapiens), P35462; D3R DiscoveRx beta-arrestin cells, luminescence, 90 min; max activation, %; actives 0.58% (n = 410,000); AID 652048, 2013; in the data active means max activation above about 30%; further: 0% is about no effect
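Cells at 1500/well, incubated overnight, then treated with pinned compounds (dopamine as control) for 90 min at 37 degrees C. DiscoveRx reagent added for 30 - 60 minutes at room temperature; luminescence read.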
* marks the source's active call; other numbers are inactive results.

For COC(=O)c1cn(-c2ccccc2)c(C)c1C(=O)OC the results were D1 agonist 50*, D1 antagonist 5, D3 antag -2, D1 potentiator -4 and DRD3 agonist -1.
For COc1ccc(C(=O)N2CCC(C(=O)c3ccc(F)cc3)CC2)cc1 the results were D1 agonist 6, D1 antagonist -24, D3 antag 3, D1 potentiator -6 and DRD3 agonist -4.
Screening O=C(c1ccccc1)c1cn[nH]c1-c1ccccc1O returned D1 agonist 4, D1 antagonist 3, D3 antag -1, D1 potentiator 1 and DRD3 agonist -1.
`NS(=O)(=O)c1ccc(NS(=O)(=O)c2ccc3c(c2)OCCO3)cc1` gave D1 agonist 5, D1 antagonist -6, D3 antag 2, D1 potentiator -13 and DRD3 agonist 1.
For N#Cc1c(C(F)(F)F)cc(-c2ccco2)nc1SCc1ccccn1 the results were D1 agonist 31*, D1 antagonist -24, D3 antag -9, D1 potentiator -8 and DRD3 agonist -3.
For Cc1sc2ncnc(OCC(=O)NCc3cccs3)c2c1C the results were D1 agonist -1, D1 antagonist -5, D3 antag -83*, D1 potentiator -2 and DRD3 agonist 7.
For Cc1cc(C)c2sc(N(CCN(C)C)C(=O)c3ccc4ccccc4c3)nc2c1 the results were D1 agonist 5, D1 antagonist -15, D3 antag inconclusive, D1 potentiator -3 and DRD3 agonist -13.
CC(C)Cn1cnc2c(Sc3c([N+](=O)[O-])ncn3C)nc(N)nc21 was read as D3 antag 14 and DRD3 agonist 5.
For CCOC(=O)c1ccccc1NC(=O)Cc1c(C(=O)O)c(C)cn1C the results were D1 agonist 4, D1 antagonist 2, D1 potentiator -2 and DRD3 agonist 1.
For Cc1ccc(Nc2cc(C)nc3c(C)cccc23)cc1 the results were D1 agonist 0, D1 antagonist -33*, D3 antag 10, D1 potentiator -12 and DRD3 agonist -3.
For Oc1ccc(Nc2nc3ccccc3n3cnnc23)cc1 the results were D1 agonist -1, D1 antagonist 1, D1 potentiator 2 and DRD3 agonist 5.
`Cc1ccc(C(=O)/C=C/N(C)C)o1` gave D1 agonist 2, D1 antagonist 5, D3 antag 3, D1 potentiator -2 and DRD3 agonist 12.
For C[C@H](CO)N1C[C@H](C)[C@@H](CN(C)S(=O)(=O)c2ccccc2)Oc2ccc(NC(=O)CCC(F)(F)F)cc2C1=O the results were D3 antag 4 and DRD3 agonist 35*.
`COc1ccc(C2C(=O)N(C3CCCCCC3)CC(=O)N2Cc2ccccc2)cc1` (stereo unspecified) gave D1 agonist -3, D1 antagonist -6, D1 potentiator -1 and DRD3 agonist -14.
For COCCNC(=O)/C(C#N)=C/c1cc(C)n(C2CCCCC2)c1C the results were D1 agonist 2, D1 antagonist -17, D3 antag -2, D1 potentiator -5 and DRD3 agonist 2.
Screening Cc1ccc2oc(=O)c3cc(C(=O)N4CCN(c5ccccc5)CC4)sc3c2c1 returned D1 agonist -1, D1 antagonist 6, D1 potentiator -3 and DRD3 agonist -1.
For Cc1ccn2c(-c3csc(NCc4ccco4)n3)c(C)nc2c1 the results were D1 agonist 8, D1 antagonist -42*, D3 antag 0, D1 potentiator -11 and DRD3 agonist -8.
O=C(O)CCc1c(C(=O)O)[nH]c2ccccc12 was read as D1 agonist 1, D1 antagonist 6, D3 antag 11, D1 potentiator -4 and DRD3 agonist -9.
Screening O=[N+]([O-])c1cc(Br)c(O)c(/C=N/Nc2nnnn2-c2cccc3ccccc23)c1 returned D1 agonist 21, D1 antagonist -20, D3 antag -85*, D1 potentiator -2 and DRD3 agonist -53.
For COc1cc(CNCCO)cc(Br)c1OCc1ccccc1Cl the results were D1 agonist 69*, D1 antagonist 9, D3 antag 16, D1 potentiator 5 and DRD3 agonist -1.
`COc1ccc(-c2noc(N3CCC(C(=O)NC(C)c4ccccc4)CC3)n2)cc1` (stereo unspecified) gave D1 agonist 2, D1 antagonist -35*, D3 antag -22, D1 potentiator -15 and DRD3 agonist 1.
For CCOC1=C2[C@@H](CN(S(=O)(=O)c3ccccc3C)[C@H]2c2ccc(Cl)cc2)[C@H]2C(=O)N(c3ccccc3)C(=O)[C@H]2C1 the results were D3 antag -6 and DRD3 agonist 18.
For O=C1OCCN1C(=O)[C@H]1[C@H](c2ccccc2)C(c2cccc(Cl)c2)=NN1c1ccccc1 the results were D3 antag 2 and DRD3 agonist 39*.
`COc1ccccc1C(=O)NNC1=C(C(=O)C(F)(F)F)CCC1` gave D1 agonist -1, D1 antagonist -9, D3 antag -57*, D1 potentiator -1 and DRD3 agonist -34.
`COc1ccc(C(=O)NC2CC2)cc1OC1CCN(Cc2ccc(Cl)cc2)CC1` gave D1 agonist 6, D1 antagonist -58*, D3 antag -1, D1 potentiator -19 and DRD3 agonist -9.
Cc1ccc(S(=O)(=O)N2CCC(=O)N(CCOCc3ccccc3)CC2)cc1 was read as D1 agonist -3, D1 antagonist -12, D3 antag 6, D1 potentiator -7 and DRD3 agonist -12.
CCc1ccc(S(=O)(=O)N(C(C)=O)c2ccc3oc4c(c3c2)CCCC4)cc1 was read as D1 agonist 2, D1 antagonist 6, D1 potentiator -1 and DRD3 agonist -1.
`O=C(CNc1cccc2ccccc12)N/N=C/c1ccc([N+](=O)[O-])cc1` gave D1 agonist 3, D1 antagonist -13, D3 antag 3, D1 potentiator -5 and DRD3 agonist 6.

Bioassay records from PubChem BioAssay.
